The results in this text go back to the supplement of paper PMC11001985.

A number with no mark means an inactive call.

Compound in this experiment: C#CCNC(=O)CCSSCCC(=O)NCCc1ccc(C=O)c(C=O)c1
The experiment in a line: lysine labeling ratio R10:1 (500 µM / 50 µM probe), SILAC-ABPP in living cells; higher = lower intrinsic lysine reactivity toward the probe, active = 2 or less. The settings on record: HeLa; probe concentrations 500 vs 50 µM. The method, boiled down:
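An alkyne-tagged lysine probe with a disulfide linker labelled living HeLa cells in PBS at room temperature at either 50 µM or 500 µM, using SILAC light and heavy cells in forward and reverse label swaps. Lysates were mixed, clicked to biotin-azide, trypsin-digested, enriched on neutravidin, DTT-released, alkylated and measured by LC-MS/MS on a TIMS-TOF Pro. Each lysine's R is the filtered median high-probe/low-probe MS1 peptide ratio, combined as the median over forward and reverse replicates, with 20 as the upper limit.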

UniProt P32004, sequence (P32004 whole entry): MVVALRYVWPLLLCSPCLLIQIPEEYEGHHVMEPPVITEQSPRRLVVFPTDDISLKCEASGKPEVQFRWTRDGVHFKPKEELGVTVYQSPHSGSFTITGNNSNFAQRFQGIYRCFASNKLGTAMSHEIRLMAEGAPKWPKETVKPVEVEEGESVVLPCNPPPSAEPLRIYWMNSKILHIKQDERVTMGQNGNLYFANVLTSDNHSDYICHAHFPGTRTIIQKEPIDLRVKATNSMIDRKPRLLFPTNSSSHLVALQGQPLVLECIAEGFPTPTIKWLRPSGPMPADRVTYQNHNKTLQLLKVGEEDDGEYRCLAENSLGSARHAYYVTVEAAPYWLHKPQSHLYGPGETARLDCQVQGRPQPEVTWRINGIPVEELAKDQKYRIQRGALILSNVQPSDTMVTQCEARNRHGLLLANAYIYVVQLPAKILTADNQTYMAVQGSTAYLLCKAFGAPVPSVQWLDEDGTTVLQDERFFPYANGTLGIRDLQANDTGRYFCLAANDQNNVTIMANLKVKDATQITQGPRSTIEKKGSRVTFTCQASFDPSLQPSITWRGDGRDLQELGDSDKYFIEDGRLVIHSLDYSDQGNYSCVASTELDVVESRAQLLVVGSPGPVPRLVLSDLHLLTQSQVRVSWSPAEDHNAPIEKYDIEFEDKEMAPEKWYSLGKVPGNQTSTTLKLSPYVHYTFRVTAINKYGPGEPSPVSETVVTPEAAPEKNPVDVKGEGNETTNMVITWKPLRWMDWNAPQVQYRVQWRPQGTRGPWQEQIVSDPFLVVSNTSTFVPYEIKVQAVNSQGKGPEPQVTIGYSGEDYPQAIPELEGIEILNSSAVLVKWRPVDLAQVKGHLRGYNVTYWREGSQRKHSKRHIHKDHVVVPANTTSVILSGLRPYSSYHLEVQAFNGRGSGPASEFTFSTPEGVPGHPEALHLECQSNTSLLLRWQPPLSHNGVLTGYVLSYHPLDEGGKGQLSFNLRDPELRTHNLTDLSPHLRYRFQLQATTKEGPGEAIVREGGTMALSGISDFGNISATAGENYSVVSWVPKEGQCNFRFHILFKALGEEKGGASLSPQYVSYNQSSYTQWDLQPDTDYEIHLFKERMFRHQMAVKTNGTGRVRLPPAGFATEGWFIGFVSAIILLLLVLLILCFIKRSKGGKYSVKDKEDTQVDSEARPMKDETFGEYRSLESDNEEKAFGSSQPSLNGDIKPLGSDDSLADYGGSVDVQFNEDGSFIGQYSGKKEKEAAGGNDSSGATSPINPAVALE
UniProt P49720, sequence (P49720 whole entry): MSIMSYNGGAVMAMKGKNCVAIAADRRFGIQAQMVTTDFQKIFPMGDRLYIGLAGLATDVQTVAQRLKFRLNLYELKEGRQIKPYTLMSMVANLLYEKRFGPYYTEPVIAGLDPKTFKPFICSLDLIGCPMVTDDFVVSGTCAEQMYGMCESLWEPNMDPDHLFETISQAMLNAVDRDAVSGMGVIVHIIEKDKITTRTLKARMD
UniProt P30086, sequence (P30086 whole entry, looked up): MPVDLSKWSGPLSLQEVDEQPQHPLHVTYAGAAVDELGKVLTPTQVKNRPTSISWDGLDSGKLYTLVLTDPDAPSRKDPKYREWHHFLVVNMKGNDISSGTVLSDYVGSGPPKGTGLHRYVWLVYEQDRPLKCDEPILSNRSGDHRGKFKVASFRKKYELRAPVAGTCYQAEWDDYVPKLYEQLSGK
UniProt Q9ULF5, sequence (Q9ULF5 whole entry): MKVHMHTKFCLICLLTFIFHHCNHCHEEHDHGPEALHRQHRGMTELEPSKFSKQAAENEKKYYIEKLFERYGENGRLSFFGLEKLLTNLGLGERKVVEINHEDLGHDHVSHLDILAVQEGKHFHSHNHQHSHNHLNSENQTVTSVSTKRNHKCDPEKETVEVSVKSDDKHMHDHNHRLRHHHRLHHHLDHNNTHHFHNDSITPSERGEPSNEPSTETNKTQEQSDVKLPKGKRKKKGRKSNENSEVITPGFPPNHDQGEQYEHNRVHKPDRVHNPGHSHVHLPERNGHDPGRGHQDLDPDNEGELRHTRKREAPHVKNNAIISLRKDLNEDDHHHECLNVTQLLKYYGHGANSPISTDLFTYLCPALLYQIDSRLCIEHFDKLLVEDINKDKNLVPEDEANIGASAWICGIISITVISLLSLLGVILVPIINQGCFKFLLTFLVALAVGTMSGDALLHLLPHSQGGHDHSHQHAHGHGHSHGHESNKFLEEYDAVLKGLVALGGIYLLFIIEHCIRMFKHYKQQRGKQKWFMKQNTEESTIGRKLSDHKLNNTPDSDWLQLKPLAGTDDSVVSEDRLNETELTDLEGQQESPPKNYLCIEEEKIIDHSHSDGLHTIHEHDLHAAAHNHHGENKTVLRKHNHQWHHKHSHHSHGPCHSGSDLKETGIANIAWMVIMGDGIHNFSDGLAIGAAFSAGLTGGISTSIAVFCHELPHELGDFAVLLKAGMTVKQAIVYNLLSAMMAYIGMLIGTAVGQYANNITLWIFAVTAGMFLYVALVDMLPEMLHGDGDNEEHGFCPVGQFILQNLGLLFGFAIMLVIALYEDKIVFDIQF
UniProt P11717, sequence (P11717 whole entry): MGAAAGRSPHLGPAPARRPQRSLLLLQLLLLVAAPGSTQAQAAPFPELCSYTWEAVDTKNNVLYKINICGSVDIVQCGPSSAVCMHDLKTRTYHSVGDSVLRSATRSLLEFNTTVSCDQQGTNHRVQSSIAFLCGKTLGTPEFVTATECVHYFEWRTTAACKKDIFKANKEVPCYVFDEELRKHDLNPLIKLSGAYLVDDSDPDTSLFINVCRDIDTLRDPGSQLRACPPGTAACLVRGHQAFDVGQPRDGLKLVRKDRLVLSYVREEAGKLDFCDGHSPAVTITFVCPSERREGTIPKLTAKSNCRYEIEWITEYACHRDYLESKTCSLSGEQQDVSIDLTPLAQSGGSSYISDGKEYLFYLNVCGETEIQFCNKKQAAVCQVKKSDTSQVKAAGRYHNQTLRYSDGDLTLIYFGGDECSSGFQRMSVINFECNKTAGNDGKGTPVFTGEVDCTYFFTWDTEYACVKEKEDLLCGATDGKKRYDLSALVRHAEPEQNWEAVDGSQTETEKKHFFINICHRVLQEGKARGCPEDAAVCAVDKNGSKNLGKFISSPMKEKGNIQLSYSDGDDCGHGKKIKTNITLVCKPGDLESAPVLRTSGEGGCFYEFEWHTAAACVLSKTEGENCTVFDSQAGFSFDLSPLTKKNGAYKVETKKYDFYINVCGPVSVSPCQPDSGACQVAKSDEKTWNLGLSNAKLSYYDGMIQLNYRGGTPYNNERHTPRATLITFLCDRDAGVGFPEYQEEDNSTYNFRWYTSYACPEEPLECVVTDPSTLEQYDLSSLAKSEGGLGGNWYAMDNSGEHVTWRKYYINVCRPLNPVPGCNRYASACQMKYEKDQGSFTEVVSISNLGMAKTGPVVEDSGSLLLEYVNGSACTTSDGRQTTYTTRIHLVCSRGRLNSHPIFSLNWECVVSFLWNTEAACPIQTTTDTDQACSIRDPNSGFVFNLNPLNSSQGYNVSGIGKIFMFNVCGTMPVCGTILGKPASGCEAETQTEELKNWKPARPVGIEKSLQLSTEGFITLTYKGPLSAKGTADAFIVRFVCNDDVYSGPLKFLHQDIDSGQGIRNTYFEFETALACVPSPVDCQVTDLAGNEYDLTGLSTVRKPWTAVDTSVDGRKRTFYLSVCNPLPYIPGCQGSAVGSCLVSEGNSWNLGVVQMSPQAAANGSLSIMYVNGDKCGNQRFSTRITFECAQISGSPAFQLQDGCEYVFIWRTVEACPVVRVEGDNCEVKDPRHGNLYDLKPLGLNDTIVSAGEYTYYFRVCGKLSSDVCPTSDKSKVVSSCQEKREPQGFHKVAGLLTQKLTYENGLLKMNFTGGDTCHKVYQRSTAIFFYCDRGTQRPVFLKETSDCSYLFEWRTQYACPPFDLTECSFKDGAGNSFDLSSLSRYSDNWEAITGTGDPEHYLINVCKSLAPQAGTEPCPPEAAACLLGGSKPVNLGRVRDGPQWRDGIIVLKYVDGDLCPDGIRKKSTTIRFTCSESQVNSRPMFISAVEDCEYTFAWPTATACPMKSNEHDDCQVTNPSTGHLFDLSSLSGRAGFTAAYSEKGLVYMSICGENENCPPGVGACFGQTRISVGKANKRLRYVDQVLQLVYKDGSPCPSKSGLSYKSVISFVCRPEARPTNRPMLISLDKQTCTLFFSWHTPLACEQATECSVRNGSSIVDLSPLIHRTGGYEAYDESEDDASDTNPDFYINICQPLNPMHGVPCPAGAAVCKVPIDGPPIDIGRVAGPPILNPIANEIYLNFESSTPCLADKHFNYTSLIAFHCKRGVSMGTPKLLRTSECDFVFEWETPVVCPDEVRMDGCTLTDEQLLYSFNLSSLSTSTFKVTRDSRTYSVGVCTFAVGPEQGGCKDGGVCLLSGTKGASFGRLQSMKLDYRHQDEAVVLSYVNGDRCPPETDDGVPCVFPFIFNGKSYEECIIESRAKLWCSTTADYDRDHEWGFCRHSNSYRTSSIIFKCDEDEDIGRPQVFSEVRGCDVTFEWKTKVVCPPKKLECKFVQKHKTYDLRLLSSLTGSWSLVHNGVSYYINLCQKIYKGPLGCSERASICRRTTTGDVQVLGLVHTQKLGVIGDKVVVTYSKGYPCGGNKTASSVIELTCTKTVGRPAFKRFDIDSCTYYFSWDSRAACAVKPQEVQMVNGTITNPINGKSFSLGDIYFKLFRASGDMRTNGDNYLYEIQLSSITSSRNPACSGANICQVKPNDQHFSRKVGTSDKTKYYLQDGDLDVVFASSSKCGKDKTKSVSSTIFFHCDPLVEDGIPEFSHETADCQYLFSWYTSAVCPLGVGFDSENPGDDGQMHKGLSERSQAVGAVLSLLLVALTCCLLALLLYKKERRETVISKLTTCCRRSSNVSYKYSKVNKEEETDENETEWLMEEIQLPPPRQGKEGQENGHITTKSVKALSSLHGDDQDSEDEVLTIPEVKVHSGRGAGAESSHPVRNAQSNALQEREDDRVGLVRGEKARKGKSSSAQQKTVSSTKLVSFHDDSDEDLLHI
UniProt P0C0S5, sequence (P0C0S5 whole entry): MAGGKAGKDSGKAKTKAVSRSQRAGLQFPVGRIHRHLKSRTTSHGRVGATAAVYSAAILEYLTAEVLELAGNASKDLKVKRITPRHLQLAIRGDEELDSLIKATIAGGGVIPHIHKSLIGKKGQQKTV

As for “MYH9 (lysine site: K202) (UniProt P35579)”, the “lysine labeling ratio R10:1” value is 1.58 (active).

As to “LGALS1 (lysine site: K130) (UniProt P09382)”, the “lysine labeling ratio R10:1” value is 2.14.

As to “FLNA (lysine site: K338) (UniProt P21333)”, the “lysine labeling ratio R10:1” value was 3.9.

Turning to “DSG2 (lysine site: K562) (UniProt Q14126)”, the “lysine labeling ratio R10:1” value is 6.57.

In the case of “P30462 (lysine site: K210) (UniProt P01889)”, the “lysine labeling ratio R10:1” value was 2.33.

For “PPA1 (lysine site: K176) (UniProt Q15181)”, the “lysine labeling ratio R10:1” value was 1.88 (active).

Take “MAGT1 (lysine site: K66) (UniProt Q9H0U3)”: the “lysine labeling ratio R10:1” value was 4.14.

Consider UniProt P0C0S5 (lysine site: K16), for which the “lysine labeling ratio R10:1” value is 1.12 (active).

On to “RPL4 (lysine site: K106) (UniProt P36578)”, for which the “lysine labeling ratio R10:1” value is 2.43.

With “SMOC1 (lysine site: K299) (UniProt Q9H4F8)”, the “lysine labeling ratio R10:1” value is 4.95.

As to UniProt Q13765 (lysine site: K82), the “lysine labeling ratio R10:1” value is 3.23.

UniProt P48047 (lysine site: K60): the “lysine labeling ratio R10:1” value was 2.17.

“L1CAM (lysine site: K119) (UniProt P32004)”: the “lysine labeling ratio R10:1” value is 3.56.

Regarding “ANXA1 (lysine site: K185) (UniProt P04083)”, the “lysine labeling ratio R10:1” value is 3.58.

On to UniProt Q9UKX5 (lysine site: K256), for which the “lysine labeling ratio R10:1” value was 5.46.

For “EEF2 (lysine site: K598) (UniProt P13639)”, the “lysine labeling ratio R10:1” value was 1.36 (active).

Regarding “DST (lysine site: K3977) (UniProt Q03001)”, the “lysine labeling ratio R10:1” value was 1.83 (active).

In the case of UniProt P49720 (lysine site: K77), the “lysine labeling ratio R10:1” value was 2.88.

Regarding “PDIA3 (lysine site: K433) (UniProt P30101)”, the “lysine labeling ratio R10:1” value was 2.21.

Turning to “PRDX1 (lysine site: K109) (UniProt Q06830)”, the “lysine labeling ratio R10:1” value was 2.64.

Regarding “HSPA8 (lysine site: K512) (UniProt P11142)”, the “lysine labeling ratio R10:1” value is 7.92.

Turning to UniProt P62851 (lysine site: K66), the “lysine labeling ratio R10:1” value was 2.69.

Take “CLU (lysine site: K222) (UniProt P10909)”: the “lysine labeling ratio R10:1” value is 0.58 (active).

For the target “EIF2S1 (lysine site: K190) (UniProt P05198)”, the “lysine labeling ratio R10:1” value is 2.9.

Take “RPL3 (lysine site: K155) (UniProt P39023)”: the “lysine labeling ratio R10:1” value was 0.69 (active).

Regarding “SLC39A10 (lysine site: K317) (UniProt Q9ULF5)”, the “lysine labeling ratio R10:1” value is 6.58.

For the target “L1CAM (lysine site: K998) (UniProt P32004)”, the “lysine labeling ratio R10:1” value is 6.57.

Consider “SPTAN1 (lysine site: K719) (UniProt Q13813)”, for which the “lysine labeling ratio R10:1” value is 3.93.

In the case of “EEF1G (lysine site: K401) (UniProt P26641)”, the “lysine labeling ratio R10:1” value is 2.74.

As for “LDLR (lysine site: K518) (UniProt P01130)”, the “lysine labeling ratio R10:1” value is 1.72 (active).

As to “RPL5 (lysine site: K27) (UniProt P46777)”, the “lysine labeling ratio R10:1” value was 1.97 (active).

UniProt Q15149 (lysine site: K2318): the “lysine labeling ratio R10:1” value was 4.26.

For the target UniProt O95084 (lysine site: K270), the “lysine labeling ratio R10:1” value is 2.67.

In the case of “PTPRJ (lysine site: K202) (UniProt Q12913)”, the “lysine labeling ratio R10:1” value is 2.9.

Regarding “FLOT2 (lysine site: K132) (UniProt Q14254)”, the “lysine labeling ratio R10:1” value is 2.82.

As to “PEBP1 (lysine site: K187) (UniProt P30086)”, the “lysine labeling ratio R10:1” value was 2.64.

With “IGF2R (lysine site: K1104) (UniProt P11717)”, the “lysine labeling ratio R10:1” value is 3.26.

UniProt P22413 (lysine site: K448): the “lysine labeling ratio R10:1” value is 0.527 (active).

As for UniProt O60462 (lysine site: K499), the “lysine labeling ratio R10:1” value is 1.47 (active).

For the target “RER1 (lysine site: K181) (UniProt O15258)”, the “lysine labeling ratio R10:1” value is 7.46.
